Screens: PubChem BioAssay, National Center for Advancing Translational Sciences (NCATS)
Shown are actives, neighbours in structure and some others; about 9% of the full set was active somewhere.
HPGD inh: inhibitors of human 15-hydroxyprostaglandin dehydrogenase (HPGD). P15428. purified HPGD, NADH fluorescence kinetic, PGE2 substrate. Potency, µM, inactives show top-dose activity change, negative = inhibition, hits mostly inhibitors. actives 4.3% (n = 150,000); further: potency means the concentration at half of the fitted maximal effect
Target sequence (P15428 whole entry, looked up): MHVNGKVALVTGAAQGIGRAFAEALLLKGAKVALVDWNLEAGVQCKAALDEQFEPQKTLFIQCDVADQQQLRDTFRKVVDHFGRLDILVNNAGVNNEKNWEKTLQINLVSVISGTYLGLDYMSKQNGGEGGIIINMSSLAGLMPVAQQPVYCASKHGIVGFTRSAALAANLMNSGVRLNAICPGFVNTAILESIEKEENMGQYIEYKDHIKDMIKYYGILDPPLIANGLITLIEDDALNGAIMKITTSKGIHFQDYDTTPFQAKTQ
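NADH formation kinetics: reaction with 30 uM PGE2 and 1 mM NAD+ (final), 20 nM enzyme, Tris-HCl pH 8 with Tween 20, after 15 min compound preincubation at room temperature. Fluorescence change, last versus first of five reads.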
IMPase cell inh: cell-permeable inhibitors of inositol monophosphatase (IMPase); CHO-M1 cells, IP1 accumulation, HTRF TR-FRET ratio; inhibition (IP1 accumulation), % at 46.1 µM; 120,000 tested, under 10 active; active means well fitted curve in the direction sought with a large enough effect in the signal ratio, not every such curve was filed as active; inconclusive means small, poorly fitted or top-dose-only effect, or a change in a side signal; inactive means no such curve, though single readings can be large or run the other way; the % refers to the signal ratio;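 further: cells stimulated with carbachol in lithium chloride buffer; plate controls were DMSO basal wells for no effect and reference inhibitor wells for full effect; higher means more IMPase inhibition seen as more IP1 and lower FRET ratio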
Target sequence (P97697 whole entry, looked up): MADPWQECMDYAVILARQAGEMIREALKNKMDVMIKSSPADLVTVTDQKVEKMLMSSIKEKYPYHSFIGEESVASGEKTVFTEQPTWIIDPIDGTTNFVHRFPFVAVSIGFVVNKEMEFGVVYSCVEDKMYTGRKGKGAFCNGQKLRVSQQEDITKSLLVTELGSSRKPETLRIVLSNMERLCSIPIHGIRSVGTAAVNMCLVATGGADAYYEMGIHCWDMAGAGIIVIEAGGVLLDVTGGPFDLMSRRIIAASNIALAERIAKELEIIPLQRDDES
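Elevated IP1 in lysates lowers TR-FRET signal (665/620 ratio and 620 channel reported). Cells were CHO-M1, given carbachol (50 uM as added) plus 50mM LiCl, pH 7.4, 30 min, 37C; compounds titrated up to 46 uM; AC50 by Hill equation.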
ALDH1A1 block: ALDH1A1 (human) enzyme inhibition | P00352 | Purified ALDH1A1, NADH fluorescence, propionaldehyde substrate | Potency, µM (titrated, usually from 75.3 µM), for the others: at the highest dose activity, negative = inhibition, usual class: inhibitors | actives 7.3% (n = 220,000);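 further: potency means the concentration at half of the fitted maximal effect; plate controls were no enzyme wells and a reference inhibitor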
An asterisk follows results filed as active; ? = inconclusive; / = no result given; [ ] = remark or other dose. Unless noted, the call rests on the fitted dose curve; in most records, active means well fitted inhibition curve with a large enough effect (not every such curve was filed as active); inconclusive means small, poorly fitted or top-dose-only effect, or another doubt; inactive means no such curve, though single readings can be large or run the other way. Unless noted, on the % scale 0 is the no-effect control and ±100 the full control effect.

SMILES | HPGD inh | IMPase cell inh | ALDH1A1 block
c1cc(CSc2ncnc3nc[nH]c23)ccn1 | -5% | / | 6%[13.5 µM]
CC(=O)c1cccc(CN2CCN(Cc3ccc(F)cc3)C(CCO)C2)c1 (stereo unspecified) | / | / | 28µM*
C/C(=N\NC(=O)c1ccc(=O)[nH]n1)c1cccnc1 | -1% | / | 6%
COc1ccccc1NS(=O)(=O)c1cc(NC(=O)CC(C)(C)C)ccc1N1CCOCC1 | / | / | -5%
Oc1ccccc1C1=Nc2ccccc2N=C(c2ccco2)C1 | -12% | 10 | -2%
CCCCCCN(C(=O)CCCCCN1C(=O)NC(C2CCCCC2)C(C(=O)OCc2ccccc2)=C1C)C(C(=O)NCCCC)c1ccc(OCC(=O)OC)c(C(=O)OC)c1 (stereo unspecified) | -16% | / | 28µM*
Cc1ccc(-n2nnnc2-c2ccccc2)cc1 | / | / | -1%
c1ccc2c(c1)oc1c(Nc3ccc4c(c3)OCCO4)ncnc12 | -19% | -3 | 23%
CCCC(=O)Nc1cc(OC)c(C(=O)OC)cc1Cl | / | / | -6%
Nc1cccc(-c2nnc3n2CCCCC3)c1 | / | / | -10%
Nc1cc(OC(=O)c2ccco2)nn1S(=O)(=O)c1ccc(F)cc1 | / | -4 | 14µM*
COc1ccc(CNC(=O)C/C(C)=N/NC(=O)c2cnccn2)cc1 | / | / | -2%
Cc1cc(NC(=O)c2cc(S(=O)(=O)N3CCCCC3)ccc2C)n(-c2ccccn2)n1 | ? | 5 | -2%
Cc1nc(SCC(=O)Nc2nsc(-c3ccc(C(C)(C)C)cc3)n2)c2c3c(sc2n1)CCCC3 | / | -11 | /
CSc1nnc(NC(=O)c2ccc(C)c(S(=O)(=O)N3CCOCC3)c2)s1 | 20µM* | 3 | ?
CC(C)(C)c1cc(CNC2CS(=O)(=O)C[C@@H]2O)cc(C(C)(C)C)c1O (stereo partly specified) | -3% | 2 | 13µM*
COc1ccc(NC(=O)C2=C(C)Nc3ncnn3C2c2ccccc2C(F)(F)F)c(OC)c1 (stereo unspecified) | -24% | 4 | ?
c1ccc(Cc2nn3c(COc4ccccc4)nnc3s2)cc1 | 10µM* | 2 | 5µM*
CC(=O)N1c2ccccc2C(=O)C1N1CCCCC1 (stereo unspecified) | -17% | -1 | 28µM*
COc1ccc(CCNCc2ccc(OCc3ccc(Cl)nc3)c(OC)c2)cc1OC | -6% | -10 | 2%
COc1ccc(OC(=O)CCc2c[nH]c3ccccc23)cc1 | / | / | -4%
CC(C)CC(=O)O/N=C1\C(=O)N(c2ccccc2)c2ccccc21 | -11% | 4 | ?
CCCn1c(C)nc2c(NCCN(C)C)nc(C)nc21 | -19% | / | 1%
Cc1cccc(NCC(=O)NNC(=S)Nc2ccccc2)c1 | / | / | 14µM*
CC(C)NC(=O)CSc1nc(N)c(NC(=O)c2ccco2)c(=O)[nH]1 | / | / | 10%
SMILES | HPGD inh | IMPase cell inh | ALDH1A1 block
Cc1cccc(CSc2nncc(=O)[nH]2)c1 | -26% | -5 | -4%
Cc1ccc(-c2noc(CCC(=O)N(C)c3ccccc3F)n2)cc1 | / | -2 | /
CCSC1=C(C#N)C(c2ccccc2Cl)C(C(=O)c2cccs2)C(O)(C(F)(F)F)N1 (stereo unspecified) | -14% | -5[1.84 µM] | 11µM*
COCCCNC(=S)NC(=O)c1ccc(C)cc1 | -5% | / | ?
COc1ccccc1NC(=O)NCc1ccc2c(c1)OCO2 | -14% | 1 | 13%
COC(=O)C(N)CS (stereo unspecified) | 25µM* | / | ?
COc1ccccc1NC(=O)c1cc(S(=O)(=O)NCc2ccccc2)ccc1F | / | / | 12%
CC12CS(=O)(=O)CC1SC(=S)N2Cc1ccccc1 (stereo unspecified) | / | / | -1%
O=C1C2=C(Nc3cc([N+](=O)[O-])ccc3N2)O[C@@H]1c1c[nH]c2ccc(COc3ccccc3)cc12 | -27% | / | ?
Cc1cc(Br)ccc1OCC(=O)NNC(=O)C(=O)Nc1ccccc1 | / | / | 15%
O=C(Nc1ccccc1F)NC1CCN(Cc2nnnn2Cc2ccc(F)cc2)CC1 | -9% | 5 | -4%
COCCN(C(=O)CSc1nnc(C)n1Cc1ccccc1)c1c(N)n(CC(C)C)c(=O)[nH]c1=O | / | / | 18%
CC(C)N(C(=O)CSc1nnnn1C1CCCC1)C(C)C | 2% | -6 | -7%
Cc1ccc(Cn2cnc3c(nnn3Cc3ccc(Cl)cc3)c2=O)cc1 | -6% | -6 | 10%
N#Cc1ccc(-c2ccc(F)cc2)nc1SCC(=O)Nc1sc2c(c1C#N)CCC2 | ? | 5 | 25µM*
C=CCCCCCCCCC(=O)O | -9% | / | 2%
Cc1cc(N2CCN(c3nnnn3-c3ccccc3)CC2)n2ncnc2n1 | -6% | 15 | 22µM*
OCCN1CCN(C(=S)c2ccc(Cl)c(Cl)c2)CC1 | 14µM* | 12 | ?
C[N+]1(C2CCC3CCCC2C3O)CCCC1 (stereo unspecified) | -4% | / | 3%
COc1cc(C(=O)Nc2ccc(C)cc2)c(-n2cnnn2)cc1OC | / | / | -4%
O=C(CSc1nc(N2CCCCC2)nc(N2CCCCC2)n1)Nc1nccs1 | 3% | 6 | 16%
CCOC(=O)c1sc(NC(=O)c2ccncc2)c(C#N)c1C | 14µM* | / | 3.2µM*
O=C1CC(Cc2ccccc2)C(=O)N1Cc1ccco1 (stereo unspecified) | -14% | 2 | 2.8µM*
O=C1c2ccccc2C(=O)c2c1ccc(O)c2O | 28µM* | ? | ?
COc1cccc(CS(=O)(=O)c2nnnn2C2CCCCC2)c1 | -2% | / | 1%
SMILES | HPGD inh | IMPase cell inh | ALDH1A1 block
COc1ccc(Nc2oc(COc3ccc(OC)cc3)nc2C#N)cc1 | ? | 16 | -2%
COC(=O)c1ccc(NC(C)=O)o1 | -4% | 3 | 11%
CN(C)CC(=O)c1ccc(-c2ccccc2)cc1 | -22% | 2 | ?
COc1ccc(CCNC(=O)CSc2ccc(-c3cccs3)nn2)cc1OC | / | / | 14%
Cn1cccc1C(=O)N1CCC[C@@]2(CCN(c3cccc(-c4ccccc4)c3)C2)C1 | ? | / | -12%
COc1ccc(C)cc1-n1nnnc1SCC(=O)NNC(=O)c1ccc([N+](=O)[O-])cc1 | -19% | -1 | 3.2µM*
CCOC(=O)c1ccccc1NC(=O)CSc1nc(N)cc(=O)[nH]1 | / | / | -3%
CC(=O)c1cccc(NC(=O)Nc2ccc(C(=O)N3CCOCC3)cc2)c1 | 13µM* | -1 | ?
CCCc1cc(=O)[nH]c(Nc2ccc(OC)c(Cl)c2)n1 | -7% | 3 | 15%
Cc1onc(-c2ccccc2Cl)c1C(=O)NCc1ccccc1 | -13% | 0 | 2%
COCCn1c(C)cc(C2=NNC(=Nc3ccc(Cl)cc3Cl)SC2)c1C | -11% | 1 | 25µM*
CCCc1cc(=O)oc2cc(C)cc(O)c12 | -15% | -24 | 8.9µM*
